Results: PubChem BioAssay AID1347416 (National Center for Advancing Translational Sciences (NCATS), 2020)
The whole screen tested about 4,100 compounds, of which about 1,600 (39%) were called active. About 25% were inconclusive and are not listed. Calls follow the shape of the dose curve; as a rule, active = well fitted inhibition curve with a large enough effect; inconclusive = small, poorly fitted or top-dose-only effect; inactive = no such curve, though single readings can be large or run the other way. The list shows a part of the results.

Assay: qHTS Validation assay for Inhibitors of Plasmodium falciparum Dd2 growth in vitro; also: nearly all actives have a fitted effect of over 70% in size
Details: P. falciparum Dd2 in RBCs, SYBR Green growth, 72 h; series mostly up to 28.7 µM; activity change, negative = inhibition: at the top concentration
Outline: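 P. falciparum Dd2-infected red blood cells (2.5% hematocrit, 0.3% parasitemia) grown 72 h at 37 °C under 5% O2 with compounds in a titration, 29 uM to 0.5 nM final. Growth read as SYBR Green-1 fluorescence after ~16 h lysis; artesunate 300 nM as positive control.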
% is scaled to controls: 0 for no effect and ±100 for the full control effect; potency is read from the fitted curve at half-maximal effect.

Potency, active:
Cc1cc(NC(=O)CSc2ccc3nnc(-c4cccc(F)c4)n3n2)no1 5.96 µM
Cc1ccc2c(c1)c1c3n2CCCN(Cc2ccccc2)C3CCC1 (configuration not stated) 4.22 µM
O=C(Nc1ccc(C(F)(F)F)cc1)N1CCN(c2ccnc3cc(Cl)ccc23)CC1 5.31 µM
Cc1ccc(NC(=O)c2c(C)oc3ccc(O)c(CN(C)Cc4ccccc4)c23)c(C)c1 5.96 µM
Cc1cc(Nc2ccc(Br)cc2)n2nc(C)nc2n1 7.5 µM
CC(C)c1ccccc1NC(=O)Cn1cccc1-c1nc(-c2ccccc2)no1 4.22 µM
CC1(c2ccccc2)N(Cc2cccnc2)C(=O)OC12CCN(C(=O)Cc1ccc(Cl)cc1)CC2 (configuration not stated) 13.3 µM
Cc1cc(NC(=O)CN2CCN(c3ccc(O)cc3)CC2)no1 4.73 µM
Cc1c(CN2CCN(CC(C)(C)C)C(CCO)C2)[nH]c2ccccc12 (configuration not stated) 9.44 µM
COc1ccc(-c2cn3c(n2)sc2cc(C(=O)NCCCN4CCCCC4)ccc23)cc1 4.73 µM
CC1CCN(c2ccc(C(=O)NCc3ccco3)cc2[N+](=O)[O-])CC1 6.68 µM
O=S(=O)(c1ccc(Cl)cc1)N1CCN(C(=S)Nc2ccccc2F)CC1 2.37 µM
CCOc1ccccc1NC(=O)Cn1c(-c2ccc(Cl)cc2)noc1=O 5.96 µM
COc1cccc(NC(=O)CN(C)C(=O)c2ccc(-c3ccc(Cl)cc3)o2)c1 4.22 µM
COc1ccc(C(CCN2CCCCC2)c2c(O)cc(OC)cc2OC)cc1 (configuration not stated) 1.33 µM
O=C(Nc1nc2ccccc2n1Cc1ccccc1)c1ccc(COc2ccccc2[N+](=O)[O-])o1 16.8 µM
CCSc1nc2sc3c(c2c(=O)n1-c1ccccc1)CCN(C)C3 6.68 µM
CCOC(=O)c1ccc(Nc2nc(N)c3cc(OC)c(OC)cc3n2)cc1 1.88 µM
Oc1ccc(Br)cc1-c1cc(-c2ccc(Cl)cc2)n[nH]1 2.66 µM
CCOC(=O)C1=C(C)NC(=O)CC1c1cc(OC)c(OC)cc1Br (configuration not stated) 5.31 µM
COc1cc(C2CC(=O)Nc3cc4c(cc32)OCCO4)cc(Br)c1OC (configuration not stated) 5.31 µM
Cc1cccc(Oc2nc(-c3ccccn3)nc3ccccc23)c1 7.5 µM
CCc1c(C)c2ccc3c(c2oc1=O)CN(Cc1ccccc1)CO3 2.11 µM

Activity change, negative = inhibition, inactive:
COc1ccc(C2C=C(c3ccccc3)Nc3nc(NS(=O)(=O)c4ccccc4)nn32)cc1 (configuration not stated) -0.914%
COc1ccc(-c2noc(-c3cccn3CC(=O)N(C)c3ccc(F)cc3)n2)cc1F -29.9%
O=C(c1ccccc1Cl)N1CCc2nc(-c3ccccc3)nc(-c3ccc(Cl)cc3)c2C1 5.28%
COc1cc(SC)ccc1C(=O)Nc1nc2ccccc2[nH]1 -19.7%
O=C(CNC1=NCCC1)c1ccc2c(c1)OCCO2 19.9%
CCCC(=O)Nc1sc2c(c1C(=O)Nc1ccccn1)CCCC2 5.63%
COCC(=O)NC[C@H]1CCN(Cc2ccc(Cl)cc2)C[C@H]1N(C)C 13.5%
COc1cccc(C(=O)N2CCC3(CC2)CCN(CCc2ccccc2)c2ccccc2O3)c1 -0.287%
COc1ccccc1NC(=O)C1=C(C)Nc2ncnn2C1c1ccccc1C(=O)O (configuration not stated) 31.6%
COc1ccc(C(=O)N2CCc3nn(Cc4ccccc4)c(=O)n3CC2)cc1F 8.65%
CC(C)(C)c1ccc(C(=O)N2CCN(Cc3cc(=O)n4nc(-c5ccccc5F)sc4n3)CC2)cc1 19%
Cc1cccc(-c2nnc(SCC(=O)NC3CC3)n2C)c1 83.7%
Cc1cc(=O)n(CC(=O)Nc2ccc(C)c(F)c2)c(N2CCc3ccccc3C2)n1 -8.95%
COCCN1C(=O)CS(=O)(=O)C12CCN(C(=O)c1cc(C)ccc1C)CC2 -2.68%
O=C1NCCCCCCN(C(=O)C2CCCC2)[C@H]2CCCC[C@@H]12 11.8%
CCOc1ccccc1CN1C[C@@H]2C(=O)N(CCN3CCc4ccccc4C3)C(=O)[C@@H]2C1 -14.9%
COCc1nc(C2CC(NC(=O)c3cc(-c4ccsc4)n[nH]3)C2)cc(=O)[nH]1 (configuration not stated) 27.8%
CCCN1C(=O)Cc2cc(C(=O)NCc3ccc(C)c(C)c3)ccc21 -22.2%
COc1ccc(OC)c(C2CCN(c3ncncn3)C2)c1 (configuration not stated) 20.9%
O=C(NC(=S)Nc1ccc2c(c1)OCCO2)c1ccccc1F 35%
CNC(=O)N1CCC(C2CCN(C(=O)CCCC(=O)O)C2)CC1 (configuration not stated) 13.7%
Cc1ccc(-c2noc(CCC(=O)Nc3ccc(C)cn3)n2)cc1 16.8%
CN(C)c1ccnc(Nc2ccc(O)cc2)c1C#N 31.5%
Oc1ccc(Br)cc1Cn1nnc2ccccc21 -20.1%
